Assay results from publication PMC7862700, “An all-to-all approach to the identification of sequence-specific readers for epigenetic DNA modifications on cytosine”.

What was measured:
Assay in all cases: DAPPL (digital affinity profiling via proximity ligation, sequencing); 10 mM Tris-HCl pH 7.5, 50 mM NaCl, 1 mM DTT, 4% glycerol, room temperature, 30 min; GST-TFs on glutathione beads, 16-mer random dsDNA library, 0.1% formaldehyde crosslink after washing; high values mean tight binding
[1] = biological target: T1, FLI1 (Homo sapiens, UniProt Q01543 1-452); conditions: protein: recombinant; tags: N-terminal GST; dsDNA, one strand shown
T1 sequence: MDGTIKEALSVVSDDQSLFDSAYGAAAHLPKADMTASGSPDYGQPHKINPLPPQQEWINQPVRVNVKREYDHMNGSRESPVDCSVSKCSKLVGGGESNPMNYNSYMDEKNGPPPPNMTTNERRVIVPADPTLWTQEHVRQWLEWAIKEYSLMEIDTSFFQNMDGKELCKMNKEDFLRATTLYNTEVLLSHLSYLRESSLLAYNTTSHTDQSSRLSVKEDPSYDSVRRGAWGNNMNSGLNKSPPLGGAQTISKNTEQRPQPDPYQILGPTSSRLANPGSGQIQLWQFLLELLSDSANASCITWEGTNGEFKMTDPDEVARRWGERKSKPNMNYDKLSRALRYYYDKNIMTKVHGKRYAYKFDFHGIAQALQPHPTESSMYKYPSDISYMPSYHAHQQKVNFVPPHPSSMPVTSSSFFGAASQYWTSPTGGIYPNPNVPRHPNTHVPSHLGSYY
Method in brief: (§1)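 Pools were built from human transcription factors expressed in yeast as GST fusions, captured on glutathione beads and DNA-barcoded, along with a tag-only sample. Incubation with 200 nmole of a 16-mer random double-stranded DNA library lasted 30 min at room temperature in Tris/NaCl/DTT/glycerol buffer, and was followed by washing, 0.1% formaldehyde crosslinking, proximity ligation, PCR amplification and Illumina NextSeq500 sequencing. Binding signal is the quotient of each hexamer's read frequency for a factor and its frequency for the tag-only sample.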

[2] = biological target: T2, ELK1 (Homo sapiens, UniProt P19419 1-428); conditions: protein: recombinant; tags: N-terminal GST; dsDNA, one strand shown
T2 sequence: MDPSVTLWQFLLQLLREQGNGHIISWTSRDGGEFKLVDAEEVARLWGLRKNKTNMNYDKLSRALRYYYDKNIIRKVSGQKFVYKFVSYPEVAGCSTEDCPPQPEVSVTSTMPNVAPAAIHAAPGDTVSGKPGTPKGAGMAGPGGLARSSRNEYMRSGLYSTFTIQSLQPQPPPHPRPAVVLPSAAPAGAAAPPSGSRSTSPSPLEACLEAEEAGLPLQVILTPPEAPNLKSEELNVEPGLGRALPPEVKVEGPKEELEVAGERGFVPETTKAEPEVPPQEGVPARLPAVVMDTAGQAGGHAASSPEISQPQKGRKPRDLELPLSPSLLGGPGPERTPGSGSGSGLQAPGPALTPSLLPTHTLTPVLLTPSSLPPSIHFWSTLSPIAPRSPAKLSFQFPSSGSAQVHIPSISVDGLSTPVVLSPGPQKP
Method in brief: as §1

[3] = biological target: T3, GABPA (Homo sapiens, UniProt Q06546 1-454); conditions: protein: recombinant; tags: N-terminal GST; dsDNA, one strand shown
T3 sequence: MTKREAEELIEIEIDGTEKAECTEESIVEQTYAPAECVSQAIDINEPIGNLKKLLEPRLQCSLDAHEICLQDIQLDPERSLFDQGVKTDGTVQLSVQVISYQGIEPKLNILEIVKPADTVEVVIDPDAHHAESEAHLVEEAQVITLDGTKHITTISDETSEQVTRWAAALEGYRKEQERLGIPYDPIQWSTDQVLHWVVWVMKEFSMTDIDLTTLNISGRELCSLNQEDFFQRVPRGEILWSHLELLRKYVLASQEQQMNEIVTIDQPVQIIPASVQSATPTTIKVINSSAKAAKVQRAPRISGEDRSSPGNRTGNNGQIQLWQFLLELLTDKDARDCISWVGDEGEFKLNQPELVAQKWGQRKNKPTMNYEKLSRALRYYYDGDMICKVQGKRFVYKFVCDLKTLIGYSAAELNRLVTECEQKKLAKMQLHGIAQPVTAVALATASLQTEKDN
Method in brief: as §1

[4] = biological target: T4, ERG (Homo sapiens, UniProt P11308 1-479); conditions: protein: recombinant; tags: N-terminal GST; dsDNA, one strand shown
T4 sequence: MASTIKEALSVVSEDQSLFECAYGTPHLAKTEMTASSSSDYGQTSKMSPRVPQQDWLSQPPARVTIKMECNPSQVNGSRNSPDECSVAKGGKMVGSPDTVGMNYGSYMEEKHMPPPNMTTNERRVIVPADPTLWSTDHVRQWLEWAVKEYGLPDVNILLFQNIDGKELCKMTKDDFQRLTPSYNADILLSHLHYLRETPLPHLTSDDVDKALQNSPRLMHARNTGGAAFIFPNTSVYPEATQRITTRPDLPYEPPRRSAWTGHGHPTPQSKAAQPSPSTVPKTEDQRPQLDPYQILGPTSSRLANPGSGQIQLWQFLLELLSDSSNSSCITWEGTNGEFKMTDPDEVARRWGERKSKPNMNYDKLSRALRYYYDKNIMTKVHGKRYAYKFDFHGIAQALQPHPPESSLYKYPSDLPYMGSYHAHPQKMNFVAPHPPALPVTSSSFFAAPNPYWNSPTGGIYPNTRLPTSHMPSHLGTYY
Method in brief: as §1

[5] = biological target: ELF1 (Homo sapiens, UniProt P32519 1-619); conditions: protein: recombinant; tags: N-terminal GST; dsDNA, one strand shown
Method in brief: as §1

[6] = biological target: T5, EHF (Homo sapiens, UniProt Q9NZC4 1-300); conditions: protein: recombinant; tags: N-terminal GST; dsDNA, one strand shown
T5 sequence: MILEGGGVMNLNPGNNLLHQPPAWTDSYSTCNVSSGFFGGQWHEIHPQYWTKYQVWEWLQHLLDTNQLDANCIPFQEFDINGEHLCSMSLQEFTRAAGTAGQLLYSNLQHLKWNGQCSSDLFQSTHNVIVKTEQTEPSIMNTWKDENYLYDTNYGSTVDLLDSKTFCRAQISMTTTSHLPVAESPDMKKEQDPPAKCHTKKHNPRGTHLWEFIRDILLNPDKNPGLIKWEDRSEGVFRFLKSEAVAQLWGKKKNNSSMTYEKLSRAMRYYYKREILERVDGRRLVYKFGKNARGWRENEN
Method in brief: as §1

[7] = biological target: SPI1 (Homo sapiens, UniProt P17947 1-270); conditions: protein: recombinant; tags: N-terminal GST; dsDNA, one strand shown
Method in brief: as §1

[8] = biological target: SPIB (Homo sapiens, UniProt Q01892 1-262); conditions: protein: recombinant; tags: N-terminal GST; dsDNA, one strand shown
Method in brief: as §1

[9] = biological target: T6, ELK3 (Homo sapiens, UniProt P41970 1-407); conditions: protein: recombinant; tags: N-terminal GST; dsDNA, one strand shown
T6 sequence: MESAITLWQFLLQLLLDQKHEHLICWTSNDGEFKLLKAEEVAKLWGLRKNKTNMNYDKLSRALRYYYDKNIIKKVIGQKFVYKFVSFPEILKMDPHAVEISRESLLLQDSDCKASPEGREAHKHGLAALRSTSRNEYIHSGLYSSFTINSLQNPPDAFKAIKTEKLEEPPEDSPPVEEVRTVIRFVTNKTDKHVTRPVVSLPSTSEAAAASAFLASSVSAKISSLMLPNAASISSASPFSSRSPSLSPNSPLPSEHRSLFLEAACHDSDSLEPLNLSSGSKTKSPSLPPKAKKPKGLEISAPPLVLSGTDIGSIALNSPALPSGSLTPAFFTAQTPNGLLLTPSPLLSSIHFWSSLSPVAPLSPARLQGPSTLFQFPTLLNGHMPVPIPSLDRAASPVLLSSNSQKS
Method in brief: as §1

[10] = biological target: T7, FEV (Homo sapiens, UniProt Q99581 1-238); conditions: protein: recombinant; tags: N-terminal GST; dsDNA, one strand shown
T7 sequence: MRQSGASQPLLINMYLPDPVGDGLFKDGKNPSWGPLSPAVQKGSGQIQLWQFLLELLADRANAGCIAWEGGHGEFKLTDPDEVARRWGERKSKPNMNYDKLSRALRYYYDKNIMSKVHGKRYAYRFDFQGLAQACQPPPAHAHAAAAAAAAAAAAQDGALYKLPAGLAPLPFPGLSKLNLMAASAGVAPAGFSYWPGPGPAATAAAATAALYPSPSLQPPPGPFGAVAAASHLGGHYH
Method in brief: as §1

[11] = biological target: ETV5 (Homo sapiens, UniProt P41161 1-510); conditions: protein: recombinant; tags: N-terminal GST; dsDNA, one strand shown
Method in brief: as §1

[12] = biological target: HSF1 (Homo sapiens, UniProt Q00613 1-529); conditions: protein: recombinant; tags: N-terminal GST; chain copies: 3; dsDNA, one strand shown
Method in brief: as §1

[13] = biological target: T8, SPIC (Homo sapiens, UniProt Q8N5J4 1-248); conditions: protein: recombinant; tags: N-terminal GST; dsDNA, one strand shown
T8 sequence: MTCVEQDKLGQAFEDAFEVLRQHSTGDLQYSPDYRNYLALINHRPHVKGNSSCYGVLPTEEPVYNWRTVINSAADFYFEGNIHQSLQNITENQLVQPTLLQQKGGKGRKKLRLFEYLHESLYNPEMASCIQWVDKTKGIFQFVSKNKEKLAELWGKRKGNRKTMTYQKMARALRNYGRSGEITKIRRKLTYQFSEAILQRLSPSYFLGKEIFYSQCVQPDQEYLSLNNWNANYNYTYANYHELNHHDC
Method in brief: as §1

[14] = biological target: ELF4 (Homo sapiens, UniProt Q99607 1-663); conditions: protein: recombinant; tags: N-terminal GST; dsDNA, one strand shown
Method in brief: as §1

[15] = biological target: T9, ELK4 (Homo sapiens, UniProt P28324-2 1-405); conditions: protein: recombinant; tags: N-terminal GST; dsDNA, one strand shown
T9 sequence: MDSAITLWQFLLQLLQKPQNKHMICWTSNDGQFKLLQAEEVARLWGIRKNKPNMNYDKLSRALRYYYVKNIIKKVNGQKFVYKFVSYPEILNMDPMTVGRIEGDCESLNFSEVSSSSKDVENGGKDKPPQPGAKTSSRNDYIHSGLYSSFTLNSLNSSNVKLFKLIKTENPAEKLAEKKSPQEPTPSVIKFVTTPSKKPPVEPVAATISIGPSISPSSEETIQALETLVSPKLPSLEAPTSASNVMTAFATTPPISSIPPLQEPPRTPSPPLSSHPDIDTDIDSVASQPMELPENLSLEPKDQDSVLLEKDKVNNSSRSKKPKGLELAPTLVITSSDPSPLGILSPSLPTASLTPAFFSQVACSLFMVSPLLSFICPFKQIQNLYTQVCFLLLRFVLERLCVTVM
Method in brief: as §1

[16] = biological target: T10, ETV2 (Homo sapiens, UniProt O00321 1-342); conditions: protein: recombinant; tags: N-terminal GST; dsDNA, one strand shown
T10 sequence: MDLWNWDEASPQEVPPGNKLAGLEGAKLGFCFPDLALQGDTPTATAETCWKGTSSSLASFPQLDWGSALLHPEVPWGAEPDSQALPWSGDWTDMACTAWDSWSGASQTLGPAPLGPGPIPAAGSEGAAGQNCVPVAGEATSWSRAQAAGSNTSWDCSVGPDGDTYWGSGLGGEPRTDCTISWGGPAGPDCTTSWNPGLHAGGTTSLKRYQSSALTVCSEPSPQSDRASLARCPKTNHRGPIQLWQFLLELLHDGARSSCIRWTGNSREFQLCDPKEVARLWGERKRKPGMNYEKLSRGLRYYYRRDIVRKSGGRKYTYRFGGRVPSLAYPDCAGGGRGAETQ
Method in brief: as §1

[17] = biological target: T11, ELF3 (Homo sapiens, UniProt P78545 1-371); conditions: protein: recombinant; tags: N-terminal GST; dsDNA, one strand shown
T11 sequence: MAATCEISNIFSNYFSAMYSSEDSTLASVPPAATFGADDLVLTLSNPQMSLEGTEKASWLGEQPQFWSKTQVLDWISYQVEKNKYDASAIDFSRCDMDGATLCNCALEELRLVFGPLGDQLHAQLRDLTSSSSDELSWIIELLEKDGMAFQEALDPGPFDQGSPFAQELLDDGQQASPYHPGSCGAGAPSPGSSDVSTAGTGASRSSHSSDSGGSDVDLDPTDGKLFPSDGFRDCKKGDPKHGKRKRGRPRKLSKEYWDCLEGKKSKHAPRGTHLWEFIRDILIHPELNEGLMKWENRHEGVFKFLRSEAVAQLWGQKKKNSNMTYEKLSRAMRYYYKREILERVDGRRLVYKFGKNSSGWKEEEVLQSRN
Method in brief: as §1

[18] = biological target: CRX (Homo sapiens, UniProt O43186 1-299); conditions: protein: recombinant; tags: N-terminal GST; dsDNA, one strand shown
Method in brief: as §1

[19] = biological target: ETV1 (Homo sapiens, UniProt P50549 1-477); conditions: protein: recombinant; tags: N-terminal GST; dsDNA, one strand shown
Method in brief: as §1

Chain of HSF1 (Q00613 whole entry): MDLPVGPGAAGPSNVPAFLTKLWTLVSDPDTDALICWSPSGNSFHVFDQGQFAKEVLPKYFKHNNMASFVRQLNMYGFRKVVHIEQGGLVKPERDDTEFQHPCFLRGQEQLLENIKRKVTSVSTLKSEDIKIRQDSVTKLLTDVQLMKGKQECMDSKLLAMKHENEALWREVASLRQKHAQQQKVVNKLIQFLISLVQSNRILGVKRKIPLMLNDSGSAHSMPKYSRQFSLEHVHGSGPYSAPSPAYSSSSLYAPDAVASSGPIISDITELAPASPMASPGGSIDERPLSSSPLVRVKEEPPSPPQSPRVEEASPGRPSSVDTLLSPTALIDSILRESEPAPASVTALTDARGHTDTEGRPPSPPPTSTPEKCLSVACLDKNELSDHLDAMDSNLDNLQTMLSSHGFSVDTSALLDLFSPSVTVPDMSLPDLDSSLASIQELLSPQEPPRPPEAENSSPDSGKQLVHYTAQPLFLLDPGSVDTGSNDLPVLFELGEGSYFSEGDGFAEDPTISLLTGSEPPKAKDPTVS
Chain of ETV5 (P41161 whole entry): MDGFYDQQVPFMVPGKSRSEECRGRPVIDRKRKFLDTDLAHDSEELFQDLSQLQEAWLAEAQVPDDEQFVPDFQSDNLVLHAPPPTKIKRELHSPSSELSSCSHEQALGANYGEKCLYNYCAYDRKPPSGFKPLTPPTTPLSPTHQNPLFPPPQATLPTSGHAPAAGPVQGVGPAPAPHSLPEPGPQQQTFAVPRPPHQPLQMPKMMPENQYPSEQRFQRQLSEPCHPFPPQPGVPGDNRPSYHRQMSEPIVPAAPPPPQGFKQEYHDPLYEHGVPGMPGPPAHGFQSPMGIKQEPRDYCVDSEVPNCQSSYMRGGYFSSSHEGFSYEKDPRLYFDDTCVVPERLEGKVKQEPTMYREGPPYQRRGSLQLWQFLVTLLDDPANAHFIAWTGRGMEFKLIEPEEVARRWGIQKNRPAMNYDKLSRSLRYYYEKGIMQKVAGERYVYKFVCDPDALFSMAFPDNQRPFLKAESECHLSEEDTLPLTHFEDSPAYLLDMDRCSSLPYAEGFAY
Chain of ELF1 (P32519 whole entry): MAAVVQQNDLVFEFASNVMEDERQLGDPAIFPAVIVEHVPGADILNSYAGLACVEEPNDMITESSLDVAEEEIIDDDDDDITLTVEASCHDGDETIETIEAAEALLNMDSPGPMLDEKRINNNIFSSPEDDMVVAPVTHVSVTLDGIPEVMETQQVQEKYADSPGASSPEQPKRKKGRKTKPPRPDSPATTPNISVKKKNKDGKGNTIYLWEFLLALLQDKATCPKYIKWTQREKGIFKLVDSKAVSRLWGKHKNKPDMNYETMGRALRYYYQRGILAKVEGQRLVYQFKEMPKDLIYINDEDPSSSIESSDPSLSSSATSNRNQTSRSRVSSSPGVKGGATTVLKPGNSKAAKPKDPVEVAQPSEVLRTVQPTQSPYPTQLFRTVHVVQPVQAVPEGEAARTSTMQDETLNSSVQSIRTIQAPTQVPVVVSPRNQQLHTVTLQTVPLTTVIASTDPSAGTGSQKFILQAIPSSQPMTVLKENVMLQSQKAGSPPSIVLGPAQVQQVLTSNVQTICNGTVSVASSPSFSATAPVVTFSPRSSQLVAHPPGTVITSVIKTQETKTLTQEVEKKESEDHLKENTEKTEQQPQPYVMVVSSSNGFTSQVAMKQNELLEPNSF
Chain of CRX (O43186 whole entry): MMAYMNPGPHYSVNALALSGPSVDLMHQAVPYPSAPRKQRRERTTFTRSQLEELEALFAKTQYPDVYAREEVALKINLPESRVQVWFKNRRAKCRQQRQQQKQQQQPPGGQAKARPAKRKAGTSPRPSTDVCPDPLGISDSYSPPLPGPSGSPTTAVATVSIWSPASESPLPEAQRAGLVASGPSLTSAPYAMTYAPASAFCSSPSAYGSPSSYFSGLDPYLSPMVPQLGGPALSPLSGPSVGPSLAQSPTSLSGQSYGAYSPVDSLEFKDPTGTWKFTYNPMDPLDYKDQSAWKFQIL
Chain of SPIB (Q01892 whole entry): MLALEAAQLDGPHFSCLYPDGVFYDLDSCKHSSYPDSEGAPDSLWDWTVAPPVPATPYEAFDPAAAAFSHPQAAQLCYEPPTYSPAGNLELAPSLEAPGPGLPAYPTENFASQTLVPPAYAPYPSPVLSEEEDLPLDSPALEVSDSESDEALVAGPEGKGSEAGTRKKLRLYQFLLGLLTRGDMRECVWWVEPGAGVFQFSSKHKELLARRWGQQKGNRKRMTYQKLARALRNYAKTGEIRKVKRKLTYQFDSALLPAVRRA
Chain of ELF4 (Q99607 whole entry): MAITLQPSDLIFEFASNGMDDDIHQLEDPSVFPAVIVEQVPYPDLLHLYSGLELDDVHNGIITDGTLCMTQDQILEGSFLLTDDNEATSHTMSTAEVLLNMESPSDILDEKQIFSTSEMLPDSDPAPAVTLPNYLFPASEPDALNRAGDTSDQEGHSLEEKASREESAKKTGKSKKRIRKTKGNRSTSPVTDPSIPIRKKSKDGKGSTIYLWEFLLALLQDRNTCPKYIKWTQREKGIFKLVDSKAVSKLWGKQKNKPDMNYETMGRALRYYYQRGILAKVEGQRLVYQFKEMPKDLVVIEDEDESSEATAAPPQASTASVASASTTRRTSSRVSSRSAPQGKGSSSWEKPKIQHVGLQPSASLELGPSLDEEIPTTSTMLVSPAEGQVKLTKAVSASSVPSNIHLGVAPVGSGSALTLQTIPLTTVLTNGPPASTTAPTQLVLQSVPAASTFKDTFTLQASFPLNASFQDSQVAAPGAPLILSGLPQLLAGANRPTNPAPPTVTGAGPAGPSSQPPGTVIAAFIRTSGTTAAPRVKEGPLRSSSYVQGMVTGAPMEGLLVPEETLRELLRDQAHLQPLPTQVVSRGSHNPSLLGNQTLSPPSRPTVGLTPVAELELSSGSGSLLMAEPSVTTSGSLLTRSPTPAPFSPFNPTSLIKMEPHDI
Chain of ETV1 (P50549 whole entry): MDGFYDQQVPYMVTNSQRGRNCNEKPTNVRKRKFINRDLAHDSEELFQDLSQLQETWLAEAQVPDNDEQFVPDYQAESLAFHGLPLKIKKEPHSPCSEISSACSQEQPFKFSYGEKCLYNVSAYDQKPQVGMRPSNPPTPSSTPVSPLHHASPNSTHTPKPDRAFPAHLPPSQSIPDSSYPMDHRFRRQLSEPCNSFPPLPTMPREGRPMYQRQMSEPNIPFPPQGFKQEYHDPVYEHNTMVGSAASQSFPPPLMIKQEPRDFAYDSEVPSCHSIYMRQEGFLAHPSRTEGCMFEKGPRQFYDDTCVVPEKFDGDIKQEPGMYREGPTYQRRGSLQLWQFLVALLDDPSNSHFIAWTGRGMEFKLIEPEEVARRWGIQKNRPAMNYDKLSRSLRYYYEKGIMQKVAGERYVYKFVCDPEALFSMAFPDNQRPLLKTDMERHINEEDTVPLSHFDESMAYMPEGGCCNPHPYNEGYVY

## AAAATT
[1]
  binding signal: 1.35 fold enrichment (6-mer frequency, TF over GST control)
[2]
  binding signal: 1.34 fold enrichment (6-mer frequency, TF over GST control)
[3]
  binding signal: 1.38 fold enrichment (6-mer frequency, TF over GST control)
[4]
  binding signal: 1.28 fold enrichment (6-mer frequency, TF over GST control)
[5]
  binding signal: 1.34 fold enrichment (6-mer frequency, TF over GST control)
[6]
  binding signal: 1.26 fold enrichment (6-mer frequency, TF over GST control)
[7]
  binding signal: 1.32 fold enrichment (6-mer frequency, TF over GST control)
[8]
  binding signal: 1.45 fold enrichment (6-mer frequency, TF over GST control)
[9]
  binding signal: 1.33 fold enrichment (6-mer frequency, TF over GST control)
[10]
  binding signal: 1.29 fold enrichment (6-mer frequency, TF over GST control)
[11]
  binding signal: 1.4 fold enrichment (6-mer frequency, TF over GST control)
[12]
  binding signal: 1.73 fold enrichment (6-mer frequency, TF over GST control)
[13]
  binding signal: 1.2 fold enrichment (6-mer frequency, TF over GST control)
[14]
  binding signal: 1.41 fold enrichment (6-mer frequency, TF over GST control)
[15]
  binding signal: 1.34 fold enrichment (6-mer frequency, TF over GST control)
[16]
  binding signal: 1.54 fold enrichment (6-mer frequency, TF over GST control)
[17]
  binding signal: 1.43 fold enrichment (6-mer frequency, TF over GST control)
[18]
  binding signal: 1.46 fold enrichment (6-mer frequency, TF over GST control)
[19]
  binding signal: 1.36 fold enrichment (6-mer frequency, TF over GST control)
